High-throughput results deposited in PubChem BioAssay by Sanford-Burnham Center for Chemical Genomics.
Sampled rows, rich in hits. Any-hit rate of the full collection: about 3%.
SENP8 block-1 – blocks human SENP8 cleavage of Nedd8 substrate | inhibition, % at 20 µM | 360,000 compounds, 0.64% hits | AID 602440 | Q96LD8 | recombinant SENP8, Nedd8 substrate fluorescence; in the data active = inhibition mostly above about 40%, no sharp cut-off; inactive = mostly below about 27%
Target sequence (Q96LD8 whole entry, looked up): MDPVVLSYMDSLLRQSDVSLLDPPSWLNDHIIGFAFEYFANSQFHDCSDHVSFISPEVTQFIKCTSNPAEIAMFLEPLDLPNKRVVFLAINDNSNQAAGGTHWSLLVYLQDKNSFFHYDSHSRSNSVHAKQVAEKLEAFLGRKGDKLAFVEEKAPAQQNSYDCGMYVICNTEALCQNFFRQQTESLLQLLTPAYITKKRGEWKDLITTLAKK
PPC-1+TRAIL kill – compounds killing PPC-1 cancer cells with TRAIL present (potentiator screen, no TRAIL-free arm) | cell killing (% activity), % at 4 µM or 5 µM | PPC-1 cells + TRAIL, ATPLite viability luminescence | AID 1443 | 220,000 compounds, 0.41% hits;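 active = cell killing above 50% in the first pass at 4 µM, then a duplicate retest at 5 µM averaging 50% or more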;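 also: plate controls were cells with TRAIL plus DMSO for no effect and medium-only wells lacking cells for full effect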
SENP8 block-2 – blocks the human protease SENP8. Q96LD8. purified SENP8, Z-RLRGG-aminoluciferin cleavage, luminescence. inhibition, % at 10 µM. 330,000 compounds, 1.2% hits. AID 2540; in the data active = inhibition above about 50%
SENP7 inh – SENP7 protease inhibition | recombinant SENP7, Z-RLRGG-aminoluciferin luminescence, 40 min | inhibition, % at 5 µM | 330,000 compounds, 1.5% hits | AID 434973;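 active = inhibition above about 50% at the single test dose, limit read from the data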;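 also: plate controls were DMSO with enzyme for no effect and no enzyme buffer wells for full effect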
SENP6 inh – inhibitors of human SENP6 protease. inhibition, % at 10 µM. Q9GZR1. 330,000 compounds, 1.8% hits. Recombinant SENP6 catalytic domain, aminoluciferin luminescence. AID 2599;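 active = inhibition above about 50% at the single tested dose, limit read from the data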;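 also: plate controls were DMSO wells with enzyme for no effect and DMSO wells lacking enzyme for full effect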
TRAIL sens C8 – sensitizes caspase-8 expressing cells to TRAIL | NB7+C8 cells + TRAIL, ATPlite viability luminescence | inhibition (viability loss, TRAIL sensitization), % at 10 µM | 360,000 compounds, 1% hits | AID 624354;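 active = compounds causing at least 50% loss of cell viability in the single-dose screen, relative to plate controls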
SENP8 conf – SENP8 (human) inhibition, single concentration confirmation; 1,400 compounds, 15% hits; purified SENP8, Nedd8-AMC/pro-Nedd8 cleavage fluorescence, 30 min; inhibition, % at 25 µM; shares compounds with SENP8 block-1; in the data active = inhibition mostly above about 39%, no sharp cut-off; inactive = mostly below about 34%
The depositor's hits bear a star; nt = no result given.

SMILES	SENP8 block-1	PPC-1+TRAIL kill	SENP8 block-2	SENP7 inh	SENP6 inh	TRAIL sens C8	SENP8 conf
Cc1ccc(S(=O)(=O)N2C[C@H]3[C@H]4C(=O)N(c5ccccc5)C(=O)[C@H]4CC(=O)[C@H]3[C@@H]2c2ccccc2F)cc1	50*	nt	nt	nt	nt	-8	23
CC1=CC(=C(C#N)c2nc3ccccc3s2)C=C(C)N1Cc1ccco1	59*	1	16	2	38	1	18
Cc1ccc(-c2cc(C(=O)N3CCCCC3)c3ccccc3n2)cc1C	-38	nt	-5	5	-4	38	nt
Cc1cccc(NC(=O)CCOc2ccccc2)c1	40*	16	-1	7	-11	-14	5
CCOC(=O)c1ccc(-n2c(CN3CCN(CC)CC3)nc3ccc([N+](=O)[O-])cc3c2=O)cc1	41*	4	9	8	4	-5	15
F[B-](F)(F)c1cncc2ccccc12	-4	nt	nt	nt	nt	-9	nt
Cc1cc(=O)n2nc(N3CCCC(C(=O)NCc4ccccc4)C3)sc2n1 (stereo not drawn)	7	nt	10	-7	4	-1	nt
CC1CCCN(c2ccc(C(=O)Nc3ccc4c(c3)OCO4)cc2[N+](=O)[O-])C1 (stereo not drawn)	43*	17	-1	7	-5	18	22
CCC(=O)NC(c1ccc(C)cc1)c1cc(Cl)c2cccnc2c1O (stereo not drawn)	18	nt	-22	-5	-24	12	nt
CCOc1ccccc1NS(=O)(=O)c1cn(C)c(=O)n(C)c1=O	nt	9	-3	7	-1	nt	nt
CC1CCC(NC(=O)CCNC(=O)c2ccccc2)CC1 (stereo not drawn)	19	0	-4	5	13	-3	nt
C/C(=N/O)c1ccccn1	51*	15	-3	2	-8	2	5
CCCCn1nc(NC(=O)CC)c2cc3cc(OC)ccc3nc21	-285	nt	0	3	7	-8	nt
CCNC(=O)NC(=O)C(C)Sc1nc2ccccc2n1CC(C)C (stereo not drawn)	42*	18	2	1	-1	-1	13
O=[N+]([O-])c1ccc(Cl)cc1NCc1cccnc1	51*	nt	0	-2	-5	8	13
O=C(CSc1nc2ccccc2c(=O)n1-c1ccc(OC(F)F)cc1)NC1CC1	-3	nt	0	5	-27	-13	nt
Cc1cc(C)n(-c2ccc(C(=O)N3CCN(S(=O)(=O)c4ccc(Br)cc4Cl)CC3)cc2)n1	42*	nt	nt	nt	nt	6	8
CC(C)=CCc1cc([C@@H]2COc3c(ccc4c3C=CC(C)(C)O4)C2)c(O)cc1O	48*	nt	-1	4	-9	13	24
COc1cc(/C=C/CNC[C@H]2O[C@@H](n3cnc4c(N)ncnc43)[C@H](O)[C@@H]2O)ccc1O	18	nt	nt	nt	nt	-5	nt
O=C(NCCCN1CCN(c2ccccc2F)CC1)Nc1ccccc1[N+](=O)[O-]	44*	-14	-9	8	9	10	19
O=C(NCCN1CCN(C(=O)c2cccc(OC(F)F)c2)CC1)c1cccc(OC(F)F)c1	7	nt	0	4	-11	2	nt
CCOc1cc(NC2CS(=O)(=O)CC2O)c(OCC)cc1NC(=O)c1ccccc1 (stereo not drawn)	44*	13	8	5	12	51*	32
COc1ccc(S(=O)(=O)Nc2ccccc2C(=O)N2CCOCC2)cc1C	3	nt	-10	-10	-8	-12	nt
CC(=O)C1=C(C)NC(C)=C(C(C)=O)C1c1ccccc1	41*	7	11	0	2	-8	11
Cc1ccc(-c2csc(NC(=O)c3cccc([N+](=O)[O-])c3)n2)cc1	48*	4	0	-9	-2	2	19
Cc1ccc(S(=O)(=O)C[C@@H]2OC[C@H](C(C)C)N2S(=O)(=O)c2ccc(C)cc2)cc1	14	nt	nt	nt	nt	2	nt
O=C(O)c1cc(NN=Nc2cccc(S(=O)(=O)O)c2)cc([N+](=O)[O-])c1	20	nt	-5	-9	-12	1	nt
Cc1cc(=O)n(-c2ccc(O)cc2)[nH]1	79*	8	-7	6	-7	-1	38*
O=c1oc(Nc2cccc(F)c2)nc2ccccc12	-249	2	5	-6	5	13	nt
